Measured values taken from publication PMC11006913.
Substitutions are numbered along the chain they refer to.

What follows are sequences tested against HOXC10 (Homo sapiens, UniProt Q9NYD6 254-340, K271E) (assay: PBM; 200 nM protein, PBS). Conditions: dsDNA, one strand shown.
Chain of HOXC10 (Q9NYD6 254-340 K271E): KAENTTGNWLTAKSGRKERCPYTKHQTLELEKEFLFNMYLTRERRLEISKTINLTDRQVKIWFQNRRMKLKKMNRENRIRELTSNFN

Sequence | binding signal
GCCAAGCC | 10 upbm affinity estimate (log intensity, higher = more binding, comparable within an allelic series)
CCGGCAGG | 9.98 upbm affinity estimate (log intensity, higher = more binding, comparable within an allelic series)
CAGGCTTC | 9.96 upbm affinity estimate (log intensity, higher = more binding, comparable within an allelic series)
CGCGCGCG | 10 upbm affinity estimate (log intensity, higher = more binding, comparable within an allelic series)
GCCCCGAC | 10.1 upbm affinity estimate (log intensity, higher = more binding, comparable within an allelic series)
CCCTCTCG | 10.1 upbm affinity estimate (log intensity, higher = more binding, comparable within an allelic series)
CCCCCTTC | 9.78 upbm affinity estimate (log intensity, higher = more binding, comparable within an allelic series)
GAGGTTGC | 9.96 upbm affinity estimate (log intensity, higher = more binding, comparable within an allelic series)
CCCCACGG | 10 upbm affinity estimate (log intensity, higher = more binding, comparable within an allelic series)
CCCGAAGG | 9.97 upbm affinity estimate (log intensity, higher = more binding, comparable within an allelic series)

These sequences were tested against MSX2 (Homo sapiens, UniProt P35548 130-214) (assay: PBM; 200 nM protein, PBS). Conditions: dsDNA, one strand shown.
Chain of MSX2 (Homo sapiens, UniProt P35548 130-214) (P35548 130-214): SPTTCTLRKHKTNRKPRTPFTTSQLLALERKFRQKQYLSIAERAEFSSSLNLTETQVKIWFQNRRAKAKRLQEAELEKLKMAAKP

Sequence | binding signal
TAATTTGA | 13.4 upbm affinity estimate (log intensity, higher = more binding, comparable within an allelic series)
CGCGCGCG | 9.53 upbm affinity estimate (log intensity, higher = more binding, comparable within an allelic series)
GCCCGGAC | 9.46 upbm affinity estimate (log intensity, higher = more binding, comparable within an allelic series)
CCCCCCAG | 9.49 upbm affinity estimate (log intensity, higher = more binding, comparable within an allelic series)

Each sequence was assayed against ALX3 (Homo sapiens, UniProt O95076 139-225) (assay: PBM; 200 nM protein, PBS). Conditions: dsDNA, one strand shown.
Chain of ALX3 (Homo sapiens, UniProt O95076 139-225) (O95076 139-225): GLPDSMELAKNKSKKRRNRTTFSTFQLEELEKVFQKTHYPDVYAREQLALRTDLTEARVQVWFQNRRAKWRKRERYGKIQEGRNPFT

Sequence | binding signal
AGCCACGG | 7.83 upbm affinity estimate (log intensity, higher = more binding, comparable within an allelic series)
CCGGCAGG | 7.72 upbm affinity estimate (log intensity, higher = more binding, comparable within an allelic series)
CCGGACGG | 7.87 upbm affinity estimate (log intensity, higher = more binding, comparable within an allelic series)
CAGCCTCC | 7.74 upbm affinity estimate (log intensity, higher = more binding, comparable within an allelic series)
CCCCCTTC | 7.43 upbm affinity estimate (log intensity, higher = more binding, comparable within an allelic series)

These sequences were tested against T1, PAX4 (Homo sapiens, UniProt O43316 9-242, F177Y) (assay: PBM; 200 nM protein, PBS). Conditions: dsDNA, one strand shown.
T1 sequence: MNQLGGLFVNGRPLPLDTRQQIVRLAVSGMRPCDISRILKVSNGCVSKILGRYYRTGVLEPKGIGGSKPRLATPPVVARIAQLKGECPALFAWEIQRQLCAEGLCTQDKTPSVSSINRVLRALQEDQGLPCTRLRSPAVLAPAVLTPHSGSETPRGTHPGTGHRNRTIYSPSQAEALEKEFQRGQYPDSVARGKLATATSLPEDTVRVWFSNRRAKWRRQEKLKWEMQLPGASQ

Sequence | binding signal
CCCTGGTC | 9.15 upbm affinity estimate (log intensity, higher = more binding, comparable within an allelic series)
TAATTTGA | 10.9 upbm affinity estimate (log intensity, higher = more binding, comparable within an allelic series)
GCACCACC | 9.28 upbm affinity estimate (log intensity, higher = more binding, comparable within an allelic series)

Each sequence was assayed against ALX3 (Homo sapiens, UniProt O95076 139-225, L168Q) (assay: PBM; 200 nM protein, PBS). Conditions: dsDNA, one strand shown.
Chain of ALX3 (Homo sapiens, UniProt O95076 139-225, L168Q) (O95076 139-225 L168Q): as the sequence (O95076 139-225) above, with L30Q counted along it

Sequence | binding signal
AGCCACGG | 7.8 upbm affinity estimate (log intensity, higher = more binding, comparable within an allelic series)
CCGGCAGG | 7.79 upbm affinity estimate (log intensity, higher = more binding, comparable within an allelic series)
CCGGACGG | 7.82 upbm affinity estimate (log intensity, higher = more binding, comparable within an allelic series)
CAGCCTCC | 7.64 upbm affinity estimate (log intensity, higher = more binding, comparable within an allelic series)
CCCCCTTC | 7.31 upbm affinity estimate (log intensity, higher = more binding, comparable within an allelic series)

What follows are sequences tested against HOXC9 (Homo sapiens, UniProt P31274 178-260, R222W) (assay: PBM; 200 nM protein, PBS). Conditions: dsDNA, one strand shown.
Chain of HOXC9 (P31274 178-260 R222W): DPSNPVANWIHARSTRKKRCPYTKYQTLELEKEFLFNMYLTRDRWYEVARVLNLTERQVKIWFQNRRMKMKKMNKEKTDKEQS

Sequence | binding signal
AGCCACGG | 9.71 upbm affinity estimate (log intensity, higher = more binding, comparable within an allelic series)
CCGGACGG | 9.76 upbm affinity estimate (log intensity, higher = more binding, comparable within an allelic series)
CCCGAGGG | 9.61 upbm affinity estimate (log intensity, higher = more binding, comparable within an allelic series)
CAGGCTTC | 9.74 upbm affinity estimate (log intensity, higher = more binding, comparable within an allelic series)
AGCCCGAG | 9.78 upbm affinity estimate (log intensity, higher = more binding, comparable within an allelic series)
GCCTCCCA | 9.65 upbm affinity estimate (log intensity, higher = more binding, comparable within an allelic series)
CCCGACGC | 9.75 upbm affinity estimate (log intensity, higher = more binding, comparable within an allelic series)
GACCCTCC | 9.65 upbm affinity estimate (log intensity, higher = more binding, comparable within an allelic series)
CCGAGAGG | 9.58 upbm affinity estimate (log intensity, higher = more binding, comparable within an allelic series)

These sequences were tested against ALX3 (Homo sapiens, UniProt O95076 139-225, L168V) (assay: PBM; 200 nM protein, PBS). Conditions: dsDNA, one strand shown.
Chain of ALX3 (Homo sapiens, UniProt O95076 139-225, L168V) (O95076 139-225 L168V): as the sequence (O95076 139-225) above, with L30V counted along it

Sequence | binding signal
AGCCACGG | 7.72 upbm affinity estimate (log intensity, higher = more binding, comparable within an allelic series)
CCGGCAGG | 7.78 upbm affinity estimate (log intensity, higher = more binding, comparable within an allelic series)
CCGGACGG | 7.73 upbm affinity estimate (log intensity, higher = more binding, comparable within an allelic series)
CAGCCTCC | 7.62 upbm affinity estimate (log intensity, higher = more binding, comparable within an allelic series)
CCCCCTTC | 7.27 upbm affinity estimate (log intensity, higher = more binding, comparable within an allelic series)

These sequences were tested against MSX2 (Homo sapiens, UniProt P35548 130-214, F161Y) (assay: PBM; 200 nM protein, PBS). Conditions: dsDNA, one strand shown.
Chain of MSX2 (Homo sapiens, UniProt P35548 130-214, F161Y) (P35548 130-214 F161Y): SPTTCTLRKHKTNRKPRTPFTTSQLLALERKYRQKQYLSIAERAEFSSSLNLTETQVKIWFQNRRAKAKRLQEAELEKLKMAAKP

Sequence | binding signal
TAATTTGA | 13 upbm affinity estimate (log intensity, higher = more binding, comparable within an allelic series)
CGCGCGCG | 9.52 upbm affinity estimate (log intensity, higher = more binding, comparable within an allelic series)
GCCCGGAC | 9.5 upbm affinity estimate (log intensity, higher = more binding, comparable within an allelic series)
CCCCCCAG | 9.5 upbm affinity estimate (log intensity, higher = more binding, comparable within an allelic series)

Each sequence was assayed against T2, PAX4 (Homo sapiens, UniProt O43316 9-242, R227W) (assay: PBM; 200 nM protein, PBS). Conditions: dsDNA, one strand shown.
T2 sequence: T1 sequence with Y169F, R219W

Sequence | binding signal
CCCTGGTC | 9.21 upbm affinity estimate (log intensity, higher = more binding, comparable within an allelic series)
TAATTTGA | 10.9 upbm affinity estimate (log intensity, higher = more binding, comparable within an allelic series)
GCACCACC | 9.35 upbm affinity estimate (log intensity, higher = more binding, comparable within an allelic series)

These sequences were tested against HOXA2 (Homo sapiens, UniProt O43364 129-215, Y150S) (assay: PBM; 200 nM protein, PBS). Conditions: dsDNA, one strand shown.
Chain of HOXA2 (O43364 129-215 Y150S): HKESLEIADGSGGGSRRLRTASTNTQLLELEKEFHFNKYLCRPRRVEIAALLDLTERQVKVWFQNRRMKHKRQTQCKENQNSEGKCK

Sequence | binding signal
CAGGAAGG | 10.4 upbm affinity estimate (log intensity, higher = more binding, comparable within an allelic series)
CAGGCTTC | 10.4 upbm affinity estimate (log intensity, higher = more binding, comparable within an allelic series)
ATGAATGA | 10.9 upbm affinity estimate (log intensity, higher = more binding, comparable within an allelic series)
GCCCCGAC | 10.5 upbm affinity estimate (log intensity, higher = more binding, comparable within an allelic series)
CCCCCCAG | 10.1 upbm affinity estimate (log intensity, higher = more binding, comparable within an allelic series)

The sequences below were run against ALX1 (Homo sapiens, UniProt Q15699 118-204) (assay: PBM; 200 nM protein, PBS). Conditions: dsDNA, one strand shown.
Chain of ALX1 (Q15699 118-204): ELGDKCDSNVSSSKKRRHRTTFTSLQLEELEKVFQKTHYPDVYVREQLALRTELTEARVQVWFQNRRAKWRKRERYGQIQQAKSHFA

Sequence | binding signal
CCGGACGG | 6.67 upbm affinity estimate (log intensity, higher = more binding, comparable within an allelic series)
CAGCCTCC | 6.39 upbm affinity estimate (log intensity, higher = more binding, comparable within an allelic series)
CCGAGAGG | 6.34 upbm affinity estimate (log intensity, higher = more binding, comparable within an allelic series)

The sequences below were run against HOXA4 (Homo sapiens, UniProt Q00056 201-287, W262F) (assay: PBM; 200 nM protein, PBS). Conditions: dsDNA, one strand shown.
Chain of HOXA4 (Q00056 201-287 W262F): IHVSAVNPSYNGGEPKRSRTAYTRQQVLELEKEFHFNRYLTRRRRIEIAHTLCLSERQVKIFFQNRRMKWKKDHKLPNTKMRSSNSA

Sequence | binding signal
GCCAAGCC | 9.89 upbm affinity estimate (log intensity, higher = more binding, comparable within an allelic series)
CCCTGGTC | 9.7 upbm affinity estimate (log intensity, higher = more binding, comparable within an allelic series)
TAATTTGA | 10.8 upbm affinity estimate (log intensity, higher = more binding, comparable within an allelic series)
AGCCACGG | 9.91 upbm affinity estimate (log intensity, higher = more binding, comparable within an allelic series)
ACCTTCGC | 10.1 upbm affinity estimate (log intensity, higher = more binding, comparable within an allelic series)
CCGGCAGG | 9.96 upbm affinity estimate (log intensity, higher = more binding, comparable within an allelic series)
CCCCAGGC | 9.76 upbm affinity estimate (log intensity, higher = more binding, comparable within an allelic series)
GCACCACC | 9.79 upbm affinity estimate (log intensity, higher = more binding, comparable within an allelic series)
CCGGACGG | 9.82 upbm affinity estimate (log intensity, higher = more binding, comparable within an allelic series)
CAGCCTCC | 9.71 upbm affinity estimate (log intensity, higher = more binding, comparable within an allelic series)
CAGGAAGG | 9.73 upbm affinity estimate (log intensity, higher = more binding, comparable within an allelic series)
CCCGAGGG | 9.77 upbm affinity estimate (log intensity, higher = more binding, comparable within an allelic series)
CAGGCTTC | 9.89 upbm affinity estimate (log intensity, higher = more binding, comparable within an allelic series)
CGCGCGCG | 10.1 upbm affinity estimate (log intensity, higher = more binding, comparable within an allelic series)
AGCCCGAG | 9.85 upbm affinity estimate (log intensity, higher = more binding, comparable within an allelic series)
GCCCCGAC | 10.1 upbm affinity estimate (log intensity, higher = more binding, comparable within an allelic series)

Sequence | binding signal
CCCTCTCG | 9.89 upbm affinity estimate (log intensity, higher = more binding, comparable within an allelic series)
CCCCCTTC | 9.31 upbm affinity estimate (log intensity, higher = more binding, comparable within an allelic series)
GCCTCCCA | 9.77 upbm affinity estimate (log intensity, higher = more binding, comparable within an allelic series)
CCCGACGC | 9.96 upbm affinity estimate (log intensity, higher = more binding, comparable within an allelic series)
GGGGGAAC | 9.64 upbm affinity estimate (log intensity, higher = more binding, comparable within an allelic series)
GCCCGGAC | 9.88 upbm affinity estimate (log intensity, higher = more binding, comparable within an allelic series)
GAGGTTGC | 9.89 upbm affinity estimate (log intensity, higher = more binding, comparable within an allelic series)
GCGGACCC | 9.89 upbm affinity estimate (log intensity, higher = more binding, comparable within an allelic series)
CCCCACGG | 9.88 upbm affinity estimate (log intensity, higher = more binding, comparable within an allelic series)
CCCCCCAG | 9.4 upbm affinity estimate (log intensity, higher = more binding, comparable within an allelic series)
CCCGAAGG | 9.93 upbm affinity estimate (log intensity, higher = more binding, comparable within an allelic series)
GATCCCCC | 9.82 upbm affinity estimate (log intensity, higher = more binding, comparable within an allelic series)
GCCGGCCC | 9.8 upbm affinity estimate (log intensity, higher = more binding, comparable within an allelic series)
GACCCTCC | 9.9 upbm affinity estimate (log intensity, higher = more binding, comparable within an allelic series)
CCGAGAGG | 9.74 upbm affinity estimate (log intensity, higher = more binding, comparable within an allelic series)
CCGAAGGC | 9.89 upbm affinity estimate (log intensity, higher = more binding, comparable within an allelic series)
